Pf growth 96h: P. falciparum growth inhibition at 96 hour, primary screen for plastid delayed-death inhibitors. Potency, µM (series often up to 28.7 µM), for the others: top-dose activity change, negative = inhibition, actives largely listed as inhibitors. AID 504834. P. falciparum luciferase reporter growth, 96 h. actives 6.9% (n = 320,000); note: potency is the fitted concentration of half-maximal effect; % is set by controls: 0 for no effect and ±100 for the full control effect
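Luminescence readout: decreased luciferase signal marks inhibited growth of reporter-expressing P. falciparum in infected red cells (2% hematocrit, 0.05% parasitemia final), exposed to compound two generations (96 h, 37 C, 5% CO2).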
Pf growth 48h: P. falciparum growth inhibition at 48 hours (one generation) | AID 504832 | Potency, µM (titrated, usually from 28.7 µM), without a hit: at the highest dose activity change, negative = inhibition, actives largely listed as inhibitors | P. falciparum luciferase growth in erythrocytes, 48 h | actives 5.9% (n = 310,000); note: potency is the fitted concentration of half-maximal effect; % is set by controls: 0 for no effect and ±100 for the full control effect
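Growth was read as firefly luciferase luminescence after a 48 h, 37 C, 5% CO2 exposure of compounds to reporter-bearing P. falciparum cultures (0.1% parasitemia, 2% hematocrit final) in Albumax-supplemented RPMI 1640.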
Cycloheximide cs: counter-screen hit for Shiga toxin inhibitors, cycloheximide | cell reporter, cycloheximide protein synthesis inhibition counterscreen | actives 12% (n = 300,000) | max response, % | AID 2314; in the data active = max response mostly above about 13%, no sharp cut-off; inactive = mostly below about 14%; note: read at 38.3 µM for the half of the compounds with a filed dose; 0% is about no effect
NS1 inh: influenza NS1 inhibition; Potency, µM (series often up to 46.1 µM), for inactives: at the top dose activity, positive = more growth; actives 0.4% (n = 270,000); calls by dose curve; note: potency is the fitted concentration of half-maximal effect; actives are rising curves; nearly all actives have a fitted effect of over 50% in size
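A cell-based growth assay was used: compounds that relieve NS1-induced slow growth of budding yeast raise OD600. Assay medium was yeast nitrogen base with ammonium sulphate and -URA supplement, pH 6.0, with 2% galactose.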
Shiga inhibitor: Shiga toxin inhibition | actives 9.2% (n = 290,000) | Vero cells, Shiga toxin protein synthesis inhibition reporter | inhibition, % at 38.7 µM; in the data active = inhibition mostly above about 28%, no sharp cut-off; inactive = mostly below about 43%; note: 0% is about no effect
The depositor's hits bear a star; i = inactive; u = inconclusive; x = no result given; [ ] = dose if it differs, or a comment. Only some compounds are listed: those with a hit (about 21% of all), similar ones and a draw of the others. Unless noted, calls come from the whole dose curve; as a rule, active = well fitted inhibition curve with a large enough effect; inconclusive = small, poorly fitted or top-dose-only effect, or another doubt; inactive = no such curve, though single readings can be large or run the other way.

SMILES | Pf growth 96h | Pf growth 48h | Cycloheximide cs | NS1 inh | Shiga inhibitor
C=CCc1c(C)nc(-c2ccccc2)nc1N/N=C(\C)c1ccccc1 | u | 11.3% | 12.0* | 13.0% | 20.8
Cc1ccccc1/C=N/Nc1ccnc2cc(Cl)ccc12 | 0.828µM* | 0.828µM* | -1.7 | -25.5% | 13.2
COc1ccc2c(CC(=O)Nc3nccs3)coc2c1 | 64.8% | 0.6% | 31.4* | 4.1% | 77.5*
Cc1cc(C)cc(NC2=NC3(CCCCC3)N=C(N)N2)c1 | 1.04µM* | x | -3.6 | u | -1.5
c1ccc(Nc2ncnc3sccc23)cc1 | 18.3% | 24.7% | 8.0 | -22.3% | 33.5
Nc1nnc(CSCc2ccc(F)cc2)s1 | -27.5% | 5.0% | -1.0 | 12.2% | 20.2
Cc1cc(C(=O)Nc2ccc(Br)cc2)cs1 | u | 204.8% | 46.9* | 2.9% | 83.5*
CCS(=O)(=O)N1Cc2ccccc2CC1C(=O)OCC(=O)N(C(C)C)C(C)C (centres undefined) | 9.28µM* | u | 2.7 | x | -15.0
O=C(O)c1ncn(Cc2ccc(Br)cc2)c1C(=O)O | -32.2%[5.75 µM] | u | -1.3 | x | -12.3
CN(c1ccc(C(=O)Nc2cccnc2)cc1)S(=O)(=O)c1ccccc1 | 32.7% | -27.0% | -2.0 | 1.7% | 3.0
O=S(=O)(NC1c2cccc3cccc(c23)C1N1CCNCC1)c1ccccc1 (centres undefined) | 2.6% | u | 1.5 | u | -11.0
COc1cccc(C2CC(c3cccs3)=NN2C(=O)c2ccco2)c1O (centres undefined) | u | u | -0.9 | -15.7% | -12.8
COc1ccc(-c2cc3ccccc3[nH]2)cc1 | 149.0% | 132.0% | 41.6* | -2.1% | 99.7*
O=C(CSc1nnc(-c2ccc(F)cc2)o1)N1CCCC1 | u | 84.2% | 16.4* | 3.1% | 33.6
Cc1nnc(-c2ccccc2)o1 | -17.3% | 3.9% | 2.6 | 3.1% | -1.1
N#Cc1ccccc1OCc1nnc(-c2ccccc2Br)o1 | 2.9% | 38.6% | 47.7* | -5.8% | 102.9*
CC(C)c1ccc(NC2CCCN(C(=O)CCc3cnn(C)c3)C2)cc1 (centres undefined) | 7.38µM* | 1.1% | 2.0 | -0.1% | -9.8
COC(=O)c1cc(OC)c(OC)cc1NC(=O)c1csc(C)c1 | u | 10.4µM* | -3.3 | 20.2% | -16.5
CC1=CC2=NC(=O)CC(C)(C(=O)N(CC(=O)NC3CCCC3)c3ccccc3F)N2C=C1 (centres undefined) | -18.9% | 14.9% | -5.6 | -5.0% | -13.8
COCCC(=O)N1CCC(Oc2ccc(C(=O)NC3CCCCC3)cc2)CC1 | u | -11.0% | -1.1 | 12.5% | -1.9
COc1ccc(C(=O)C2CCCN(C(=O)c3cccc(N4CCCC4=O)c3)C2)cc1OC (centres undefined) | -1.3% | u | -2.5 | 5.7% | 7.4
COc1ccc(-c2[nH]ncc2C=O)cc1OC | 0.0% | 14.6%[5.75 µM] | 5.1 | x | -4.4
Cc1nn(-c2ccccc2)c(C)c1/C=N/NC(=O)c1cc(C23CC4CC(CC(C4)C2)C3)[nH]n1 | 2.08µM* | 3.29µM* | -1.5 | -0.4% | -6.8
N#CCS(=O)(=O)c1ccccc1 | u | -6.6% | -1.8 | 41.8% | 2.8
COc1ccc(C2CC(=O)N(c3ccccc3)C3=C2C(=O)CCC3)cc1 (centres undefined) | 0.3% | -4.5% | 8.3 | 4.0% | -18.5
SMILES | Pf growth 96h | Pf growth 48h | Cycloheximide cs | NS1 inh | Shiga inhibitor
O=C(O)Cn1c2c(c3ccccc31)CCCC2 | 225.9% | 2.3% | 2.7 | -9.8% | 18.1
CC(C)(C)NC(=S)NNC(=O)c1ccccc1Cl | u | 0.0% | 10.1 | -5.7% | 20.2
Cc1ccc(-c2nnc(SCC(=O)N3CCCC3)o2)cc1 | 2.6% | 29.4% | 17.0* | 6.0% | 56.4
CCOC(=O)c1c(C)[nH]c(C(=O)COC(=O)c2ccc(O)cc2O)c1C | 82.6% | 24.0% | 18.5* | 4.3% | 17.5
CC(=O)c1cccc(NS(=O)(=O)c2ccc(C(=O)Nc3ccccc3)cc2)c1 | 34.2% | 16.3% | 1.7 | 15.4% | -21.6
Cc1ccc(-c2cc(NC(=O)c3ccccc3)on2)cc1 | 42.6% | 3.2%[0.00184 µM] | 22.8* | -7.0% | 93.6*
CCN(CC(=O)Nc1ccc(NC(C)=O)cc1)C(=O)/C=C/c1ccco1 | 36.3% | 12.7% | x | x | x
COCCN1C(=O)c2[nH]nc(-c3ccccc3O)c2C1c1ccc(OCc2ccccc2)c(OC)c1 (centres undefined) | x | x | -4.2 | x | -4.1
CCOC(=O)c1c(C)nc2sc(C(=O)Nc3ccccc3)c(N)c2c1-c1ccc(OC)cc1 | 9.7%[5.75 µM] | u | -4.2 | 27.5% | 18.5
